The text below walks through data of PubChem BioAssay (EPA / NIEHS).

Results filed as inconclusive are left out. The source holds several records for some structures; these can differ, active in one and inactive in another. Calls of active or inactive are those of the source. Rule for the calls, unless noted: active = hit-call score of the fitted dose curve at least 0.9, where 1 is the maximum; inactive = score below 0.9.

Assay [1] is described as follows: UKN2_HCS_IMR90_cell_viability: Viability Assessment in the University of Konstanz (UKN) Leist Lab Neural Crest Cell Migration Assay in human induced IMR90 Pluripotent Stem Cells (UKN2) (AID 2284233).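 Note: viability of neural crest cells differentiated from IMR90 iPSC measured by calcein-AM fluorescence imaging; cells exposed to compound for 24 h after a 24 h migration phase.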 A digest of the protocol: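 Human IMR90-derived neural crest cells were allowed to migrate for 24 h into a cell-free zone, then exposed to test chemicals for 24 h. Calcein-AM and Hoechst staining with high-content imaging gave viability, analysed against DMSO baseline.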

The nature of assay [2]: CCTE_Mundy_HCI_Cortical_NOG_NeuronCount: CCTE's Neurite Outgrowth Assay in rat cortical cells for Neuron Count, Mundy Lab (AID 2284236; active = hit-call score of the fitted dose curve at least 0.9, where 1 is the maximum;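 note: neurons counted by imaging betaIII-tubulin and Hoechst stained cortical cells; cells exposed to compound for about 48 hours before fixation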). In short, it runs like this:
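Read-out: neuron number by high-content imaging of betaIII-tubulin (Alexa Fluor-488) and Hoechst-labelled rat primary cortical cells.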

A short description of assay [3]: CCTE_Mundy_HCI_Cortical_NOG_BPCount: CCTE's Neurite Outgrowth Assay in rat cortical cells for Branch Point Count, Mundy Lab (AID 2284237).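 For AC50: branch points counted about two days after chemical exposure.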 In short, it runs like this: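 Measured 50.33 h after dosing, this morphology endpoint uses rat primary cortical cultures labelled for betaIII-tubulin. Branch points are quantified by high-content imaging, with DMSO as negative control and baseline.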

Assay [4] is described as follows: CCTE_Mundy_HCI_hNP1_Casp3_7: CCTE's Caspase-Glo 3/7 Assay in human neuroprogenitor cells for Apoptosis, Mundy Lab (AID 2284240). In short, it runs like this:
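Apoptosis is scored by activated caspase-3/7 luminescence in WA09-derived neural progenitor cells, measured 26.5 h after chemical dosing. Values represent gain of signal relative to DMSO vehicle.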

A short description of assay [5]: CCTE_Mundy_HCI_hNP1_CellTiter: CCTE's Cell Titer-Glo 2 Assay in human neuroprogenitor cells for Viability, Mundy Lab (AID 2284241; active = hit-call score of the fitted dose curve at least 0.9, where 1 is the maximum;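 for AC50: a hit is a drop in ATP luminescence versus DMSO meaning reduced viability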). In short, it runs like this:
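Human neural progenitor cells (hNP1, WA09-derived) were plated on poly-L-ornithine/laminin and grown 40 to 44 hours at 37 °C, 5% CO2 before chemical addition. Twenty-four hours later, ATP was measured by CellTiter-Glo luminescence; loss of signal versus DMSO indicates reduced viability.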

The nature of assay [6]: CCTE_Mundy_HCI_Cortical_Synap_Neur_Matur_NeuronCount: CCTE's Synaptogenesis and Neurite Maturation Assay in rat cortical cells for Neuron Count, Mundy Lab (AID 2284242; active = hit-call score of the fitted dose curve at least 0.9, where 1 is the maximum;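 for AC50: neuron number from Hoechst nuclei and MAP2 staining by high-content imaging; hits reduce neuron count versus DMSO baseline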). A digest of the protocol: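 Imaging-based neuron count in rat cortical cultures after chemical exposure from DIV 7 to DIV 12, with AraC added at DIV 5. Activity is fitted relative to DMSO.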
Assay [7] is described as follows: TAMU_HCS_1.5hr_SingleDonor1434_Cytotoxicity: Cytotoxicity Assessment using High-content Screening (HCS) Fluorescent Imaging for the Texas A&M University (TAMU) 1.5-hr Human Induced Pluripotent Stem Cell (iPSC)-derived Cardiotoxicity Assay (AID 2284234; active = hit-call score of the fitted dose curve at least 0.9, where 1 is the maximum). A digest of the protocol:
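Human iPSC-derived cardiomyocytes dosed at 0.2, 1, 10, 100 uM final (0.5% DMSO) for 90 min at 37 C. Hoechst 33342-stained nuclei counted by 10x high-content imaging; POD is EC10, a 10% drop in total cell count versus DMSO.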

Assay [8] is described as follows: TAMU_PeakParms_SingleDonor1434_QT: Texas A&M University (TAMU) 1.5-hr Human Induced Pluripotent Stem Cell (iPSC)-derived Cardiomyocytes Calcium (Ca+2) Flux Assay for Cardiotoxicity: QT (decay-rise ratio) (AID 2284235; active = hit-call score of the fitted dose curve at least 0.9, where 1 is the maximum). A digest of the protocol:
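iPSC-derived cardiomyocytes (single donor 1434) dosed at 0.2, 1, 10, 100 uM final in 0.5% DMSO, 90 min at 37C. Ca2+ flux fluorescence decay/rise ratio; EC05 (5% increase versus DMSO) as POD, excluding beat-arrest and severe-notch data.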

Assay [9] in a line: UKN4_HCS_LUHMES_cell_viability: Viability Assessment in the University of Konstanz (UKN) Leist Lab Neurite Outgrowth Assay in human LUHMES cells (UKN4) (AID 2284232). In short, it runs like this:
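Human dopaminergic-model LUHMES neurons were exposed to chemicals for 24 h after a 2-day differentiation. Viability was scored by imaging Hoechst H-33342 staining, with activity fitted in both directions relative to DMSO controls.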

As usually defined, the AC50 is the concentration giving half of the maximal activity seen. `CC(C)(C)C(=O)C(Oc1ccc(Cl)cc1)n1cncn1` (stereo not drawn): the result in assay [1], in [2], in assay [4] and in [5] was inactive. The figures for the concentration at half-maximal activity (AC50) in [3] and in [6] were 33.2 µM (active) and 11 µM (active), respectively.

`O=C1C2CC=CCC2C(=O)N1SC(Cl)(Cl)Cl` (stereo not drawn): the AC50 in assay [7] was 84.7 µM (active). Also, the result in assay [8] was inactive.

For `CCNC(=O)NC(=O)C(C#N)=NOC`, the compound was called inactive in assay [2], in assay [3], in assay [4] and in [5].

On to `CCOP(=O)(OCC)Oc1nc(Cl)c(Cl)cc1Cl`, for which the results for the AC50 in assay [9], in assay [1] and in assay [4] were 65.1 µM (active), 3.19 µM (active) and 50 µM (active), respectively. Further, the compound was classed as inactive in [2], in assay [3], in assay [4], in assay [5] and in [6].

On to `CCN(CC)c1nc(C)cc(OP(=S)(OC)OC)n1`, for which the AC50 was 80.8 µM (active) in [2]; 90.6 µM (active) in assay [3]; 75.1 µM (active) in [4]; 71.4 µM (active) in assay [5]; 9.92 µM (active) in [6].

In the case of `N#CN=C1SCCN1Cc1ccc(Cl)nc1`, the call in assay [3], in assay [4] and in [5] was inactive.

On to `O=C(Nc1ccccc1-c1ccc(Cl)cc1)c1cccnc1Cl`, for which the outcome in assay [1], in assay [2], in assay [3], in assay [4] and in [5] was inactive.

Take `CS(=O)(=O)c1ccc(C(=O)C2C(=O)CCCC2=O)c([N+](=O)[O-])c1`: the call in [1], in assay [3], in assay [4] and in assay [5] was inactive.

On to `C=C(C)CN(CC)c1c([N+](=O)[O-])cc(C(F)(F)F)cc1[N+](=O)[O-]`, for which the AC50 in assay [1] was 121 µM (active); in assay [2], 50 µM (active); in assay [3], 50 µM (active); in assay [4] it was 77.5 µM (active); in assay [5] it was 31.5 µM (active); in [6], 8.46 µM (active).

In the case of `CCSC(=O)N1CCCCCC1`, the compound was called inactive in [1], in [2], in assay [3], in [4], in assay [5] and in assay [6].

For `COC(=O)N(C(=O)N1CO[C@@]2(C(=O)OC)Cc3cc(Cl)ccc3C2=N1)c1ccc(OC(F)(F)F)cc1`, in assay [1], the AC50 was 33.1 µM (active). The compound was classed as inactive in assay [3], in assay [4] and in assay [5].
